The record followed here is the supplement of paper PMC9262897, “Low-cost anti-mycobacterial drug discovery using engineered E. coli” (Nature Communications, 2022).

The subject of the experiment is E. coli TESEC Mtb Alr. In words: growth (OD600 after 10 h); higher = more growth (less inhibition). Conditions: compound 0.1 mM. As for the experimental part: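 TESEC Mtb Alr E. coli, or the Alr+ wild-type control, in 384-well plates with Prestwick library compounds at 0.1 mM and 1% DMSO, across arabinose induction levels of 1E3 to 1E7 nM. Growth is read as OD600 after 10 h at 37 °C in triplicate biological replicates.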

Where [1] appears, read: arabinose 1000 nM, raw OD600 reference: median of DMSO wells 0.294, cell-free background 0.041.
The mark [2] stands for this setting: arabinose 10000 nM, raw OD600 reference: median of DMSO wells 0.264, cell-free background 0.041.
The mark [3] stands for this setting: arabinose 100000 nM, raw OD600 reference: median of DMSO wells 0.201, cell-free background 0.041.
[4] abbreviates: arabinose 1000000 nM, raw OD600 reference: median of DMSO wells 0.193, cell-free background 0.041.
[5] abbreviates: arabinose 10000000 nM, raw OD600 reference: median of DMSO wells 0.146, cell-free background 0.041.

Structures can show the parent of a compound that is named as a salt. ± gives the standard deviation of the averaged measurements.

In the case of `CC(c1cc2ccccc2s1)N(O)C(N)=O` (stereo not given) [Zileuton], the growth runs as follows: under setting [1], 0.295 ± 0.021; under setting [2], 0.254 ± 0.011; under setting [3], 0.223 ± 0.018; under setting [4], 0.183 ± 0.0054; under setting [5], 0.151 ± 0.0028.

Regarding `COCCc1ccc(OCC(O)CNC(C)C)cc1` (racemic) [Metoprolol-(+,-) (+)-tartrate salt], the growth came to 0.306 ± 0.018 under setting [1]; 0.266 ± 0.014 under setting [2]; 0.203 ± 0.013 under setting [3]; 0.199 ± 0.0081 under setting [4]; 0.141 ± 0.0035 under setting [5].

With `Cc1ccnc2c1NC(=O)c1cccnc1N2C1CC1` [Nevirapine], the growth by setting is: under setting [1], 0.29 ± 0.0079; under setting [2], 0.254 ± 0.0046; under setting [3], 0.212 ± 0.0063; under setting [4], 0.203 ± 0.0086; under setting [5], 0.14 ± 0.0044.

`O=C(O)c1cccnc1` [Niacin]: the growth reads like this: under setting [1], 0.346 ± 0.021; under setting [2], 0.304 ± 0.0045; under setting [3], 0.243 ± 0.0028; under setting [4], 0.238 ± 0.0034; under setting [5], 0.152 ± 0.0078.

For the compound `CC(=O)CC(c1ccc([N+](=O)[O-])cc1)c1c(O)c2ccccc2oc1=O` (stereo not given) [Acenocoumarol], the growth stood at 0.298 ± 0.0045 under setting [1]; 0.2588 ± 0.0011 under setting [2]; 0.175 ± 0.0092 under setting [3]; 0.1675 ± 0.0012 under setting [4]; 0.139 ± 0.0017 under setting [5].

For the compound `Clc1ccc(COC(Cn2ccnc2)c2ccc(Cl)cc2Cl)cc1` (stereo not given) [Econazole nitrate], the growth is, setting by setting: under setting [1], 0.048 ± 0.0022; under setting [2], 0.05773 ± 5.8e-05; under setting [3], 0.0544 ± 0.0013; under setting [4], 0.0574 ± 0.0015; under setting [5], 0.0483 ± 0.0014.

`NS(=O)(=O)c1cc2c(cc1Cl)NCNS2(=O)=O` [Hydrochlorothiazide] gave a growth under setting [1] of 0.282 ± 0.019; a growth under setting [2] of 0.255 ± 0.006; a growth under setting [3] of 0.234 ± 0.011; a growth under setting [4] of 0.166 ± 0.0054; a growth under setting [5] of 0.14 ± 0.0039.

Turning to `CN1CCc2c(c3ccccc3n2Cc2ccccc2)C1` [Mebhydroline 1,5-naphtalenedisulfonate], the growth runs as follows: under setting [1], 0.218 ± 0.0081; under setting [2], 0.267 ± 0.012; under setting [3], 0.199 ± 0.02; under setting [4], 0.133 ± 0.0032; under setting [5], 0.157 ± 0.005.
